Source: PubChem BioAssay
Active and inactive are the calls of the source.

System: XIP peptide (Xip251-270) binding
Test: small-molecule binders of XIP peptide, primary screen, biochemical, small-molecule microarray, fluorescence 635/667 nm, 0.1 µg/mL protein (AID 1182)
Details: fluorescent protein binding, 635 nm, higher = more signal, called active from +8 up or from −8 down

Composite z-score, inactive:
CCCC=C(CCC)[C@@H](NC(=O)c1ccc(-c2ccccc2)cc1)c1ccc(C(=O)OC)cc1 -0.144
COC(=O)[C@@]1(Cc2ccccc2)[C@H]2c3cc(C(=O)N4CCCC4)n(Cc4ccccn4)c3C[C@H]2CN1C(=O)c1ccccc1 0.766
O=C(CS)NCCCCCNC(=O)[C@@H]1C[C@@H]2C(=O)N[C@@H](Cc3ccccc3)C(=O)N2[C@@H]1c1ccc(O)cc1 0.508
CC(C)C[C@@H]1NC(=O)[C@H]2C[C@@H](C(=O)NCCCCCCN(C)C)[C@@H](c3cccc(OCCO)c3)N2C1=O 2.09
COCCCNC(=O)[C@@]1(CCS(=O)(=O)c2ccccc2)N=C(c2ccc(OCCCO)cc2)O[C@H]1c1ccccc1 1.3
Cc1ccc(S[C@]2(C(=O)NCC(F)(F)F)CC(=O)N(Cc3ccccc3Cl)[C@@H]2c2ccc(CO)cc2I)cc1 0.292
O=C1O[C@@H](c2ccccc2)[C@@H](c2ccccc2)N2[C@@H](c3ccc(OCCO)cc3)[C@]3(C(=O)Nc4ccc(C#CCCO)cc43)[C@@H](C(=O)N3CCCCCCC3)[C@H]12 2.93
CCOC(=O)C1=CCC(c2cc3ccccc3[nH]2)NC1 (stereo unspecified) -0.0143
O=C1NC(=O)C2C1C=CC(C(O)Cc1ccccc1)N2Nc1ccccn1 (stereo unspecified) -0.0757
C#C[C@@H]1Oc2ccccc2S(=O)(=O)N2CCC[C@H]12 -0.037
COc1ccc([Si](C)(C)[C@H]2[C@H](CCO)O[C@@]3(C(=O)N(Cc4cccc(NC(=O)[C@H](C)O)c4)c4ccccc43)[C@@H]2C)cc1 -0.201
C=CCOC(=O)[C@H]1[C@@H]2C(=O)O[C@@H](c3ccccc3)[C@@H](c3ccccc3)N2[C@@H](c2ccc(OCCOC(=O)[C@H]3C[C@H]4C(=O)N5CCC[C@H]5C(=O)N4[C@H]3c3cccc(OCCO)c3)cc2)[C@]12C(=O)Nc1ccc(I)cc12 2.54
C=C(/C(=C/C[C@@H](OC(=O)c1ccncc1)c1ccc(OCCO)cc1)c1cnc2ccccc2c1)C(C)C -0.214
O=C1C[C@]2(c3ccc([N+](=O)[O-])cc3)C(=O)N(CCN3CCOCC3)c3cc(CO)ccc3[C@H]2N1CC12CC3CC(CC(C3)C1)C2 0.288
CC(C)C[C@@H]1NC(=O)[C@H]2C[C@@H](C(=O)O)[C@@H](c3ccc(O)cc3)N2C1=O 0.0473
COCCOC(=O)N1C(=O)[C@@]2(c3cc(C#Cc4ccc(OC)cc4)ccc31)[C@H](c1ccc(O)cc1)N1[C@H](c3ccccc3)[C@H](c3ccccc3)OC(=O)[C@H]1[C@@H]2C(N)=O -0.0296
CC(C)NC(=O)[C@@]1(C)c2ccccc2C(=O)N(Cc2cc(F)cc(C(F)(F)F)c2)[C@H]1c1ccc(CO)cc1 1.06
COCCOC(=O)N1C(=O)[C@@]2(c3ccccc31)[C@H](C(N)=O)[C@H]1C(=O)O[C@H](c3ccccc3)[C@H](c3ccccc3)N1[C@@H]2c1ccccc1OCCO 3
CN1C(=O)C2C=CC(C(O)c3ccc(I)cc3)N(NC(=O)OC(C)(C)C)C2C1=O (stereo unspecified) 0.0031
C=CCC(OC(C)=O)[C@@H]1[C@@H](N(Cc2cc3ccccc3o2)C(=O)Cc2ccc(F)cc2)c2cc(OCCCO)ccc2N1C(=O)Cc1ccc(OC)cc1 (stereo partly specified) -0.386
CN1C(=O)C2C=CC(C(O)C(c3ccccc3)c3ccccc3)N(NC(=O)OC(C)(C)C)C2C1=O (stereo unspecified) 3.1
COCCCNC(=O)[C@]1(CCC(=O)OC(C)(C)C)N=C(c2ccc(OCCCO)cc2)O[C@@H]1c1ccccc1N=[N+]=[N-] 0.448
O=C1O[C@@H](c2ccccc2)[C@@H](c2ccccc2)N2[C@@H](c3ccccc3OCCO)[C@]3(C(=O)Nc4ccc(C#CCCO)cc43)[C@@H](C(=O)O)[C@H]12 0.106
CN1C(=O)C2C(C1=O)C1C=C(CCCO)C2C(c2ccc(CN3CCCC3)cc2)N1C (stereo unspecified) 0.413
COC(=O)[C@@]1(Cc2ccc(F)cc2)[C@@H]2C(=CC(=O)[C@H]2CC(=O)C(=O)N(C)C)CN1C(=O)c1ccccc1 0.0142
[N-]=[N+]=NCc1ccccc1C[C@]1(C(=O)NCc2ccccc2)N=C(c2ccc(OCCCO)cc2)O[C@H]1c1ccccc1N=[N+]=[N-] -0.649
